Screening data deposited in PubChem BioAssay by National Center for Advancing Translational Sciences (NCATS).
Vif-A3F inh = inhibitors of Vif-A3F interaction; AID 602313; HeLa A3F-eYFP + Vif (tagged APOBEC3F with the HIV-1 protein that degrades it), YFP fluorescence increase; 390,000 compounds, 0.2% hits; Potency, µM (series often up to 46.1 µM), for inactives: at the top dose activity, negative = active; also: potency is read from the fitted curve at half-maximal effect; % of control where 0% means no effect; nearly all actives have a fitted effect of over 65% in size
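HeLa cells stably expressing A3F-eYFP plus Vif, plated and incubated overnight at 37 deg C, then exposed to compounds overnight at 37 deg C. Blocked degradation read as raised yellow fluorescence (Ex 488/Em 500-530).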
SW480 rereplic = induces DNA re-replication in SW480 colon adenocarcinoma cells; SW480 DNA re-replication, Hoechst DNA content imaging, 48 h; Potency, µM (highest dose often 46.1 µM), without a hit: top-dose re-replication activation, usual class: activators; 340,000 compounds, 1.8% hits; also: potency is read from the fitted curve at half-maximal effect; % of control where 0% means no effect; nearly all actives have a fitted effect of over 55% in size
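Quantitative HTS format with DMSO vehicle controls; 48 hr drug incubation at 37 C, then 40 min Hoechst staining and scanning imager measurement at 405 nm excitation.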
Giardia killer = kills Giardia lamblia; Giardia lamblia trophozoite viability; activity change, % at 7.66 µM, hits read low; 340,000 compounds, 0.15% hits; in the data active = activity change below about -80%; inconclusive = between about -30% and that limit;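 also: parasites exposed to compound for two days anaerobically before the ATP read; % is scaled to controls: 0 for no effect and ±100 for the full control effect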
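Giardia trophozoites, 100 cells per well, were exposed to compounds for 48 hrs at 37 deg C under anaerobic conditions; viability was then read as ATP content by bioluminescence after 15-30 min at room temperature.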
IL1B secr inh = inflammasome signaling inhibition, IL-1 beta readout | 360,000 compounds, 4.7% hits | THP-1 LPS/ATP IL-1B secretion, AlphaLISA, 16 h; hits give low values | activity change, % at 57.5 µM; in the data active = activity change below about -50%; inconclusive = mostly about -30% to -49%; also: % is scaled to controls: 0 for no effect and ±100 for the full control effect
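Secreted IL-1B measured by AlphaLISA bead assay after 16 h compound exposure of THP-1 cells; compounds (final up to 57.5 uM) added 1 h before LPS (250 ng/mL) and ATP (1.25 mM) stimulation; lower signal means less secretion.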
Vif-APOBEC3G blk = Vif-A3G binding inhibition. Q9HC16. 410,000 compounds, 0.076% hits. Potency, µM (titrated, usually from 46.1 µM), for inactives: top-dose activity, negative = active, actives largely listed as inhibitors. AID 602310. HeLa A3G-eYFP + Vif (tagged APOBEC3G with the HIV-1 protein that degrades it), YFP fluorescence, overnight; also: potency is read from the fitted curve at half-maximal effect; % is scaled to controls: 0 for no effect and ±100 for the full control effect; nearly all actives have a fitted effect of over 60% in size
Target sequence (Q9HC16 whole entry, looked up): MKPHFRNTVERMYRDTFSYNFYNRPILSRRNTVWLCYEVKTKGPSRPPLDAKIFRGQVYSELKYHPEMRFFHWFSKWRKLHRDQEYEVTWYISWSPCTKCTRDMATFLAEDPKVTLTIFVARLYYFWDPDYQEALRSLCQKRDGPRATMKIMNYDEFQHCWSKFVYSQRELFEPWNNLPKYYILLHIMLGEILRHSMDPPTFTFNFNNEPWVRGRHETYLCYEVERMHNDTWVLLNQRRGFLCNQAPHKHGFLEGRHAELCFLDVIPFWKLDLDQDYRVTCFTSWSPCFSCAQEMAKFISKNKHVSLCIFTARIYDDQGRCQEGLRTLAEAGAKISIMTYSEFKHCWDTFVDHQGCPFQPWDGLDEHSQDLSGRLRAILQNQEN
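HeLa cells stably expressing Vif and C-terminally eYFP-tagged A3G, seeded overnight at 37 deg C, then exposed to compound by pintool overnight at 37 deg C. Rise in yellow fluorescence (Ex 488/Em 500-530, Acumen) marks blocked Vif-driven A3G degradation.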
MCF10A rerep = DNA re-replication induction in MCF 10a cells; MCF 10A DNA re-replication, Hoechst nuclear intensity, 48 h; Potency, µM (titrated, usually from 46.1 µM), for the others: at the highest dose activity, positive = re-replication, hits mostly activators; 350,000 compounds, 2.9% hits; also: potency is read from the fitted curve at half-maximal effect; % of control where 0% means no effect; nearly all actives have a fitted effect of over 50% in size
* = called active by the depositor; [ ] = dose if it differs, or a comment. Only some compounds are listed: those with a hit (about 6.9% of all), similar ones and a draw of the others. Unless noted, calls follow the shape of the dose curve; as a rule, active = well fitted curve in the direction sought with a large enough effect; inconclusive = small, poorly fitted or top-dose-only effect, or another doubt; inactive = no such curve, though single readings can be large; an effect the other way counts as inactive or inconclusive.

What do the screens show for `O=C(Cc1ccc(OCCCCc2ccccc2)cc1)NO`?
Vif-APOBEC3G blk: 7%

What do the screens show for `COc1cccc(N=C2NC(=O)/C(=C/c3cc([N+](=O)[O-])ccc3O)S2)c1`?
Vif-A3F inh: 25µM*; SW480 rereplic: -1%; Giardia killer: -1; IL1B secr inh: 19; Vif-APOBEC3G blk: inconclusive; MCF10A rerep: inconclusive

Results for Cc1ccccc1Nc1nc(N)nc(-c2oc3ccccc3c2C)n1 ?
Vif-A3F inh: 1%; SW480 rereplic: 27%; Giardia killer: 31; Vif-APOBEC3G blk: -22%; MCF10A rerep: 36%

What do the screens show for `CCCSc1ccc(-c2nn(-c3ccccc3)cc2/C=C(/C#N)C(=O)NCCCOC)cc1`?
Vif-A3F inh: 0%; SW480 rereplic: 4.1µM*; Giardia killer: 3; IL1B secr inh: 0; Vif-APOBEC3G blk: -4%; MCF10A rerep: 9%

How did COc1ccc(-c2cc(C(F)(F)F)nc(SCC(=O)N3CCCCC3)n2)cc1OC do in these assays?
Vif-A3F inh: -8%; Vif-APOBEC3G blk: -3%

How did CN(C)S(=O)(=O)c1ccc(C(=O)/C=C/c2cccnc2)cc1 do in these assays?
Vif-A3F inh: -9%; SW480 rereplic: 21µM*; Giardia killer: -6; IL1B secr inh: -4; Vif-APOBEC3G blk: -6%; MCF10A rerep: 16µM*

Results for COc1ccc(OC)c(/C=N/NC(=O)CSc2cc(C)nc3c(OC)cccc23)c1 ?
Vif-A3F inh: inconclusive; SW480 rereplic: 21%; Giardia killer: -26; IL1B secr inh: -72*; Vif-APOBEC3G blk: 0%; MCF10A rerep: 17%

Results for O=C(/C=C/c1ccc(S(=O)(=O)N2CCOCC2)cc1)NC(=S)Nc1ccc(Cl)cc1Cl ?
Vif-A3F inh: -20%; SW480 rereplic: inconclusive; Giardia killer: 2; IL1B secr inh: -90*; Vif-APOBEC3G blk: -9%; MCF10A rerep: 16µM*

Results for O=C(O)c1cc(=O)c2c3nc4ccccc4oc-3cc(=O)c2[nH]1 ?
SW480 rereplic: inconclusive; Vif-APOBEC3G blk: -4%; MCF10A rerep: 0%

Results for CCCn1c(CCC(=O)Nc2cc(OC)cc(OC)c2)nc2cccnc21 ?
Vif-A3F inh: 0%; Vif-APOBEC3G blk: -4%

How did O=C1c2ccccc2C(=O)N1Nc1ccccc1 do in these assays?
Vif-A3F inh: -3%; SW480 rereplic: 3%; Giardia killer: 6; IL1B secr inh: -4; Vif-APOBEC3G blk: 1%; MCF10A rerep: inconclusive

What do the screens show for `CC(C)(C)N=C1NN=C(c2ccc(S(=O)(=O)N3CCCCC3)cc2)CS1`?
Vif-A3F inh: 2%; SW480 rereplic: inconclusive; Giardia killer: 7; IL1B secr inh: -30; Vif-APOBEC3G blk: -1%; MCF10A rerep: inconclusive

How did CCOC(=O)c1ccc(S(=O)(=O)Nc2nc3cc(S(=O)(=O)NC4=NCCCCC4)ccc3s2)cc1 do in these assays?
Vif-A3F inh: -19%; SW480 rereplic: 18%; Giardia killer: 7; IL1B secr inh: -70*; Vif-APOBEC3G blk: 1%; MCF10A rerep: 15%

How did COc1ccc([N+](=O)[O-])c(S(=O)(=O)c2ccc(Cl)cc2)n1 do in these assays?
Vif-A3F inh: 6%; SW480 rereplic: 2.9µM*; Giardia killer: 7; IL1B secr inh: -95*; Vif-APOBEC3G blk: inconclusive; MCF10A rerep: 3.7µM*

Results for COc1cccc(CNC(=O)c2[nH]c3cc(C)ccc3c2Sc2ccccc2)c1 ?
Vif-A3F inh: 0%; Vif-APOBEC3G blk: -1%

What do the screens show for `O=C(COC(=O)/C=C/c1ccccc1)Nc1cc(C(F)(F)F)ccc1N1CCOCC1`?
Vif-A3F inh: 1%; SW480 rereplic: 5%; Giardia killer: -14; IL1B secr inh: 17; Vif-APOBEC3G blk: 6%; MCF10A rerep: -8%

How did COc1ccc([C@H]2C[C@@H](n3cc(C4CC4)nn3)[C@H](O)CN2CC2CCCCC2)cc1 do in these assays?
Vif-A3F inh: inconclusive; IL1B secr inh: -55*; Vif-APOBEC3G blk: -16%

How did CCCc1cc(NCCCN2CCOCC2)n2c(nc3ccccc32)c1C#N do in these assays?
SW480 rereplic: 2%[9.22 µM]; Giardia killer: -19; IL1B secr inh: inconclusive; Vif-APOBEC3G blk: -1%; MCF10A rerep: 21µM*

What do the screens show for `OC(COC(c1ccc(F)cc1)c1ccc(F)cc1)CN1CCc2ccccc2C1` (stereo not given)?
Vif-A3F inh: -18%; SW480 rereplic: inconclusive; Giardia killer: 4; IL1B secr inh: -72*; Vif-APOBEC3G blk: inconclusive; MCF10A rerep: inconclusive

What do the screens show for `Oc1c(N=Nc2ccccn2)ccc2ccccc12`?
Vif-A3F inh: -14%; SW480 rereplic: inconclusive; Giardia killer: -21; IL1B secr inh: -54*; Vif-APOBEC3G blk: -17%; MCF10A rerep: 13µM*

Results for CCC(Nc1ccc(-c2nc(-c3cccnc3)no2)cc1[N+](=O)[O-])c1ccccc1 (stereo not given) ?
Vif-A3F inh: 0%; Vif-APOBEC3G blk: 3%

What do the screens show for `C[C@@H](C(=O)NCCc1c[nH]c2ccccc12)[C@H]1C[C@]1(C)[C@H](NC(=O)OCc1ccccc1)c1ccccc1`?
Vif-A3F inh: 6%; SW480 rereplic: 15µM*; Giardia killer: 10; IL1B secr inh: -23; Vif-APOBEC3G blk: -1%; MCF10A rerep: -4%

Results for Cc1cc(C)c(NC(=O)Cn2nc3c(cc2=O)CCCC3)c(C)c1 ?
Vif-A3F inh: -2%; Vif-APOBEC3G blk: -21%

Results for COc1ccc(CNc2nc3ccccc3n2Cc2ccc(Cl)cc2)cc1OC ?
Vif-A3F inh: 8%; SW480 rereplic: 5%; Giardia killer: -6; IL1B secr inh: -89*; Vif-APOBEC3G blk: 4%; MCF10A rerep: inconclusive

How did CN(C)c1ccc(C=c2c3cc([N+](=O)[O-])ccc3n3c2cc(-c2ccccc2)[n+]3C)cc1 do in these assays?
Vif-A3F inh: -1%; SW480 rereplic: 7%; Giardia killer: -11; IL1B secr inh: -115*; Vif-APOBEC3G blk: 2%; MCF10A rerep: inconclusive

How did C#CCOCCOCCOCCNc1nc(N2CCN(C(=O)CCCCCCCCCCNC(=O)[C@@H](CCSC)n3cc(CCO)nn3)CC2)nc(N2CCN(C(=O)CCCCCCCCCCNC(=O)[C@H](CCSC)n3cc(CCO)nn3)CC2)n1 do in these assays?
Vif-A3F inh: 3%; SW480 rereplic: -7%; Giardia killer: 0; IL1B secr inh: inconclusive; Vif-APOBEC3G blk: 1%; MCF10A rerep: 16%

Results for CCOC(=O)C1CCN(S(=O)(=O)c2cc3c4c(c2)CC(=O)N4CCC3)CC1 ?
Vif-A3F inh: -7%; Vif-APOBEC3G blk: 1%

Results for Cc1ccccc1OC(=O)CSc1nnc(-c2cccs2)o1 ?
Vif-A3F inh: 1%; Vif-APOBEC3G blk: 3%

What do the screens show for `CCN1CCN(Cc2ccc(NC(=O)c3ccc(C)c(/C=C/c4cnc(Nc5cc(N6CCNCC6)nc(C)n5)cn4)c3)cc2C(F)(F)F)CC1`?
Vif-A3F inh: 32µM*; SW480 rereplic: inconclusive; Giardia killer: 3; IL1B secr inh: -100*; Vif-APOBEC3G blk: inconclusive; MCF10A rerep: inconclusive
